Compound activity from PubChem BioAssay.
An excerpt weighted towards active compounds, which were near 5.5% of everything screened.
Six1-Eya2 blk: blocks human Six1 binding to Eya2 | Q15475+O00167 | AlphaScreen GST-Six1/His-Eya2 binding, biochemical; hits give low values | activity change, % (no concentration beside the values) | 360,000 tested, 0.56% active | AID 651725; in the data active = activity change below about -65%; inconclusive = mostly about -30% to -63%; note: % is set by controls: 0 for no effect and ±100 for the full control effect
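Homogeneous AlphaScreen proximity assay pairing GST-Six1 with His-tagged Eya2 (added as 5X mix: 250 nM and 500 nM) in 50 mM Tris pH 8.0, 300 mM NaCl, 1 mM TCEP. Glutathione donor and nickel acceptor beads; 1 h, 37 °C, dark.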
RORg inh: inhibitors of mouse ROR gamma transcriptional activity; P51450; Drosophila S2 Gal4-RORgamma UAS-luciferase reporter, 20 h; Potency, µM (series often up to 53.6 µM), without a hit: at the top dose activity change, negative = inhibition, hits mostly inhibitors; 310,000 tested, 5.4% active; note: potency is the fitted concentration of half-maximal effect; % is set by controls: 0 for no effect and ±100 for the full control effect; nearly all actives have a fitted effect of over 60% in size
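Using a luciferase readout, inhibitors were identified by reduced reporter activity in Drosophila cells coexpressing a copper-inducible Gal4–ROR gamma fusion and UAS-driven Photinus luciferase, incubated 20 hr after 700 uM copper sulfate.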
CBFb-RUNX1 inh: CBF-beta/RUNX1 interaction disruption; Potency, µM (series often up to 59.8 µM), for the others: top-dose activity, negative = inhibition, usual class: inhibitors; AlphaScreen CBFb-His/RUNX1-biotin binding, biochemical; 230,000 tested, under 10 active; AID 1477; Q01196+Q13951; note: % of control where 0% means no effect
Target sequence (Q01196 whole entry, looked up): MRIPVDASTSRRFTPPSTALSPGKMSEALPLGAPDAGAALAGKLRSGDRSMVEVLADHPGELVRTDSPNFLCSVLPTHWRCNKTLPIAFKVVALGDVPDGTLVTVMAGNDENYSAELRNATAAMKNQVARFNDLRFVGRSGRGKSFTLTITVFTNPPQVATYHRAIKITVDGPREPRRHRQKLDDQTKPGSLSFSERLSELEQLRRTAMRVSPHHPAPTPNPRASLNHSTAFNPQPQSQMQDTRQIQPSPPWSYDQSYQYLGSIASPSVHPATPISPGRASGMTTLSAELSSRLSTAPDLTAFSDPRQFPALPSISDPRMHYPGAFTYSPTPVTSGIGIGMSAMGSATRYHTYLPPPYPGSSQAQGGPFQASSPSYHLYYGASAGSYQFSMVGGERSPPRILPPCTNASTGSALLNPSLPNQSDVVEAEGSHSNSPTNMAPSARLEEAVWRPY
Target sequence (Q13951 whole entry, looked up): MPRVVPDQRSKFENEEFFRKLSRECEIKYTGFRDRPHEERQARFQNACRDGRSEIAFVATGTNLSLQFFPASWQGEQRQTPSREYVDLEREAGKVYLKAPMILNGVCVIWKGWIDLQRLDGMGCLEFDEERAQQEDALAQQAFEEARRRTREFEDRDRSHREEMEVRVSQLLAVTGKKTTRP
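Interaction loss through any mechanism counts as activity. Pre-formed complex of His-CBF-beta and biotin-RUNX1 (30 nM apiece) is incubated with compound 15 min, then with 50 ng nickel and 50 ng streptavidin beads for 90 min before AlphaScreen detection.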
MBNL1-CUG inh: blocks human MBNL1 binding to CUG repeat RNA; Potency, µM (titrated, usually from 57.5 µM), for inactives: at the top dose activity change, negative = inhibition, actives largely listed as inhibitors; 280,000 tested, 0.036% active; AID 2675; Q9NR56; TR-FRET MBNL1-His/biotin-(CUG)12 binding, 665/545 ratio; active = well fitted inhibition curve with a large enough effect in the signal ratio, with a control signal flat, not every such curve was filed as active; inconclusive = small, poorly fitted or top-dose-only effect, or effect the other way, or a change in a side signal; inactive = no such curve, though single readings can be large or run the other way; the % refers to the signal ratio; note: potency is the fitted concentration of half-maximal effect; % is set by controls: 0 for no effect and ±100 for the full control effect
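His-tagged MBNL1 binding to biotinylated (CUG)12 RNA was measured by TR-FRET using terbium anti-His antibody (0.055 ng/ul final) and streptavidin-XL665 (5 nM final). Compounds were titrated 92 nM to 58 uM; 60 min at room temperature.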
CtBP-E1A inh: inhibitors of CtBP/E1A interaction | AlphaScreen GST-E1A/His-CtBP binding, 1536-well; hits give low values | AID 651724 | 340,000 tested, 0.49% active | activity change, % (no concentration beside the values); in the data active = activity change below about -65%; inconclusive = mostly about -30% to -63%; note: % is set by controls: 0 for no effect and ±100 for the full control effect
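AlphaScreen with 125 nM GST-E1A and 125 nM His-CtBP (5X stocks) in Tris pH 8.0, 300 mM NaCl, BSA, Tween 20, TCEP. Compounds preincubated 2 h at 37 deg C, then glutathione donor/nickel acceptor beads added for 1 h at 37 deg C in dark.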
VP16 counter: counter-screen for ROR gamma inhibitors: Gal4-VP16 reporter | Potency, µM (doses to about 53.6 µM), for inactives: at the top dose activity, negative = inhibition, usual class: inhibitors | Drosophila S2 Gal4-VP16 UAS-luciferase, luminescence, 20 h | 310,000 tested, 3.5% active;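 note: Gal4-VP16 expression switched on by copper sulfate through the metallothionein promoter; potency is the fitted concentration of half-maximal effect; % is set by controls: 0 for no effect and ±100 for the full control effect; nearly all actives have a fitted effect of over 50% in size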
Numbers without * were called inactive; ? = inconclusive; . = no result shown; ! = not active in a repeat; [ ] = dose if it differs, or a comment. Unless noted, calls come from the whole dose curve; as a rule, active = well fitted curve in the direction sought with a large enough effect; inconclusive = small, poorly fitted or top-dose-only effect, or another doubt; inactive = no such curve, though single readings can be large; an effect the other way counts as inactive or inconclusive.

SMILES | Six1-Eya2 blk | RORg inh | CBFb-RUNX1 inh | MBNL1-CUG inh | CtBP-E1A inh | VP16 counter
CNC(=S)N/N=C(\C)c1ccccc1 | 5.6 | 3.98µM* | -0.1% | -4.2% | 0.2 | 15.8µM*
S=c1[nH]nc(Cc2ccccc2)n1-c1ccccc1 | 1.1 | 11.2µM* | 7.6% | 11.0% | 3.0 | 20µM*
Cc1ccc(C(=O)OCC(=O)NC2CCCC(C)C2C)cc1S(=O)(=O)N1CCCCC1 (configuration not stated) | 4.2 | . | . | . | 7.6 | .
Cc1ccc(N2C(=O)c3ccccc3C2C(=O)c2ccc(C)c(C)c2O)cc1 (configuration not stated) | -7.4 | -14.9% | -7.9% | 6.4% | -23.3 | -3.6%
CCn1c(Cc2ccccc2)nnc1SC(C)C(=O)NC1CC1 (configuration not stated) | 0.6 | . | . | . | 2.6 | .
CCNC(=S)NN=C1c2ccccc2-c2ccccc21 | ? | 1.78µM* | . | . | -11.2 | 3.16µM*
CCOC(=O)C1=C(C)NC2=C(C(=O)CC(c3ccc(OC)c(OC)c3)C2)C1c1ccc(C)o1 (configuration not stated) | -15.2 | -24.4% | -9.0% | 16.7% | -3.7 | -7.0%
Cc1ccc(-n2nnnc2C(Cl)(Cl)c2nnnn2-c2ccc(C)cc2)cc1 | 1.9 | 17.8µM* | 1.3% | 6.4% | -5.8 | 7.08µM*
O=c1[nH]c(CN2CCCCC2)ccc1O | -8.1 | . | . | . | -4.5 | .
CCN(CC)S(=O)(=O)c1ccc(C(=O)NCCOC(=O)c2ccc(F)cc2F)cc1 | -2.4 | 15.6% | . | -5.9% | -13.0 | 9.6%
CCOc1ccc(-n2nc3ccc(NC(=O)c4ccc5c(c4)OCCO5)cc3n2)cc1 | 0.2 | 10µM* | 11.3% | 1.3% | -10.0 | 11.2µM*
O=C1/C(=C/c2cccnc2)CCC/C1=C\c1cccnc1 | -6.9 | 1.26µM* | -7.0% | -23.2% | -0.5 | 2.51µM*
CSc1cccc(NC(=S)NC(=O)c2cccnc2)c1 | 15.3 | 10µM* | . | 2.3% | . | 11.2µM*
CCCCCC(=O)O[C@@]1(C(C)=O)CCC2C3CCC4=CC(=O)CC[C@@]4(C)C3CC[C@]21C (some centres not stated) | . | 32.9% | 15.7% | . | . | -10.6%
CC(=O)C1=CCC(c2ccc(C)cc2)N(S(=O)(=O)c2ccc(Cl)cc2)C1 (configuration not stated) | 4.5 | . | . | . | 1.0 | .
COc1ccc(C2C(C(=O)c3ccccc3)=C(C)Nc3nc4ccccc4n32)c(OC)c1 (configuration not stated) | -4.3 | 6.31µM* | 6.2%[2.36 µM] | 14.2% | -0.4 | -1.6%
Cc1cccc(NC(=S)NC2CCSc3ccccc32)c1 (configuration not stated) | -19.5 | 3.55µM* | . | 1.6% | -16.6 | 5.62µM*
C/C(CC(=O)Nc1ccc(Cl)c(C(F)(F)F)c1)=N\NC(N)=S | -9.0 | 11.2µM* | -2.1% | -1.9% | -0.8 | ?
CC1CCCC(C)N1C(=O)COC(=O)C1CCN(S(=O)(=O)c2c(Cl)cccc2Cl)CC1 (configuration not stated) | -6.5 | . | . | . | 1.6 | .
CCNc1nc(NCC)nc(N(C)/N=C/c2ccco2)n1 | -20.5 | 3.55µM* | . | 3.7% | ? | 20µM*
C/C(=N\NC(=S)Nc1ccc(C(C)C)cc1)c1ccc2c(c1)OCO2 | ? | 6.31µM* | -14.3% | 1.5% | 0.2 | ?
CCOc1cccc(C(=O)Nc2ccc(N3CCN(S(C)(=O)=O)CC3)cc2)c1 | 21.4 | 15.4% | 2.9% | -2.4% | 0.0 | -2.1%
COc1ccc(NC(=S)NCc2ccc(Cl)cc2)c(OC)c1 | 3.6 | -11.8%[1.91 µM] | . | -11.0% | . | ?
CCC(C(=O)Nc1ccncc1)c1ccccc1 (configuration not stated) | 4.1 | ? | -2.5% | . | -0.2 | 12.6µM*
Cc1cc(NC2CCCC2)n2nc(C)c(-c3ccccc3)c2n1 | 26.5 | -43.6% | . | 0.9% | 15.0 | 5.0%
SMILES | Six1-Eya2 blk | RORg inh | CBFb-RUNX1 inh | MBNL1-CUG inh | CtBP-E1A inh | VP16 counter
CCn1c(Cc2ccccc2)n[nH]c1=S | 10.5 | ? | 4.3% | -7.2% | . | -25.0%
CCOc1cc(NC(=S)NCCOC)c(OCC)cc1NC(=O)c1cccs1 | -6.5 | 14.1µM* | -6.5% | 8.9% | -13.4 | ?
CC(=O)N1CCN(c2ccc(NC(=S)NC(=O)c3ccccc3)cc2)CC1 | 11.2 | -17.4% | -13.1% | 4.2% | 24.4 | -10.5%
CN(C)Cc1ccccc1-c1ccc2ncnc(NC3CCNCC3)c2c1 | . | 5.0% | . | . | . | 3.4%
S=c1[nH]nc(-c2ccccc2)n1Cc1ccccc1 | -0.7 | 2.51µM* | 0.4% | 6.5% | -2.4 | 14.1µM*
COc1ccc(-n2nc(C(=O)NCC(=O)NCCC3=CCCCC3)c3ccccc3c2=O)cc1OC | 5.7 | -8.0% | . | ? | 1.3 | -8.7%
Clc1ccc(Nc2cc(-c3ccccc3)nc3ncnn23)cc1 | 2.7 | -44.0% | 1.7% | -6.5% | 7.1 | -2.6%
CC(C)(C)OC(=O)C[C@@H]1C/C=C\C[C@@H](CC(=O)NCCO)C(=O)N[C@H](Cc2ccccc2)COC1=O | -2.4 | . | . | . | 1.2 | .
CCCCNC(=S)Nc1ccc2[nH]c(=O)[nH]c2c1 | 5.7 | -2.6% | -5.2% | -5.1% | -66.9* | -0.8%
Cc1cc([N+](=O)[O-])ccc1NC(=S)NC(=O)Cc1ccccc1 | -18.0 | 22.4µM* | -16.7% | ? | -7.3 | ?
CCCNC(=O)Nc1nc2ccccc2s1 | -1.9 | -35.3% | 7.2% | -3.1% | 2.0 | -3.9%
CCN(C(=O)CSc1nnc(CNc2cccc(OC)c2)n1C1CCCCC1)C1CCS(=O)(=O)C1 (configuration not stated) | -3.5 | 6.0% | . | -16.9% | -2.9 | -6.7%
Cn1c(-c2ccc(F)cc2)cnc1SCC(=O)N1CCCCC1 | -0.5 | 10µM* | 5.6% | 6.6% | -2.3 | ?
FC(F)(F)c1cccc(NC(=S)NCCc2ccccn2)c1 | -1.1 | 3.98µM* | -2.3% | -7.7% | -0.6 | 11.2µM*
Cc1cc(=O)c2c(O)c3c(O)cc(=O)c4c3c3c(cc(O)c1c23)C(C)(C)C=4O | . | 7.08µM*! | -9.5% | . | . | 3.98µM*
COc1cc(OC)cc(-c2cc3nc(C)c(CCC(=O)NC(C)CCc4ccco4)c(C)n3n2)c1 (configuration not stated) | ? | ? | 3.2% | -3.0% | ? | -18.1%
O=C(CCN1CCc2ccccc2C1)c1ccc2c(c1)OCCO2 | 1.7 | 3.16µM* | 4.8% | -10.5% | -10.4 | 4.47µM*
CC(NNC(=S)N1CCN(c2ccccn2)CC1)c1nccc2ccccc12 (configuration not stated) | -92.0* | . | . | . | 2.5 | .
